# According to PubChem BioAssay:
# Active and inactive are the calls of the source.
# Key:
# [1] = E. coli DRC41 culture turbidity changes, primary screen, E. coli filamentation inducer project, strain DRC41, OD650, 48 h (AID 1152);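 note: E. coli MC1000 strain DRC41 lacking acrAB efflux pump and sulA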; settings: E. coli DRC41 (acrAB sulA), higher = more signal, called active from +8 up or from −8 down
# [2] = small-molecule binders of probe aLefty1, primary screen, biochemical, small-molecule microarray, 635/667 nm fluorescence (AID 1153); settings: higher = more signal;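 note: score merges spot fluorescence with signal-to-noise ratio from the scanned slide images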
# [3] = PSAC antagonists in infected red cells, primary screen, cell-based, P. falciparum Indochina, OD700, 1 h (AID 1154); settings: P. falciparum Indochina infected RBC osmotic lysis, higher = more signal, called active from +8 up or from −8 down
# [4] = PSAC antagonists in infected red cells, primary screen, cell-based, P. falciparum Indochina, OD700, 2 h (AID 1155);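 note: lysis reports solute entry through the parasite surface anion channel PSAC; channel blockers reduce lysis of infected cells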; settings: P. falciparum Indochina infected erythrocytes, osmotic lysis OD700; higher = more signal, called active from +8 up or from −8 down
# [5] = osmotic lysis modulators in infected erythrocytes, primary screen, PSAC antagonist project, cell-based, P. falciparum Indochina, OD700, 3 h (AID 1156); settings: higher = more signal, called active from +8 up or from −8 down
# [6] = PSAC antagonists in infected red cells, primary screen, cell-based, P. falciparum Indochina, OD700, 18 h (AID 1157); settings: P. falciparum Indochina infected erythrocytes, osmotic lysis OD700, 18 h; higher = more signal, called active from +8 up or from −8 down
# [7] = modulators of S6 phosphorylation in cells, primary screen, cell-based, A549, cytoblot, luminescence, serum-stimulated (AID 1158); settings: A549 phospho-S6 cytoblot, 5 h, higher = more signal;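 note: serum-stimulated A549 lung adenocarcinoma cells; signal is phosphorylated S6 detected by cytoblot immunostaining with HRP secondary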
# [8] = molecular target: NADPH oxidase 2 (Homo sapiens) (UniProt P04839); experiment: NOX2-dependent H2O2 signal modulators, primary screen, NOX inhibitor project, cell-based, HEK293-NOX2, PMA-stimulated, Amplex Red fluorescence (AID 1159); settings: 45 min, higher = more signal, called active from +8 up or from −8 down; note: test concentration not given here
# [9] = molecular target: NADPH oxidase 4 (Homo sapiens) (UniProt Q9NPH5); experiment: NOX4-dependent H2O2 signal modulators, primary screen, NOX inhibitor project, cell-based, HEK293-NOX4, tetracycline-induced, Amplex Red fluorescence (AID 1160); settings: 45 min, higher = more signal, called active from +8 up or from −8 down
# [10] = molecular target: NADPH oxidase 5 (Homo sapiens) (UniProt Q96PH1); experiment: NOX5-dependent H2O2 signal modulators, primary screen, NOX inhibitor project, cell-based, HEK293-NOX5, Amplex Red fluorescence (AID 1161); settings: HEK293-NOX5, ionomycin, 45 min, higher = more signal
# [11] = A549 cell viability effects, profiling panel, calcein-AM fluorescence, 48 h, basal (AID 1162); settings: higher = more signal; note: test concentration not given here
# [12] = adipocyte viability effects, profiling panel, cell-based, 3T3-L1 adipocytes, calcein-AM fluorescence, 48 h, basal (AID 1163); settings: 3T3-L1 adipocytes viability, higher = more signal; note: test concentration not given here
# [13] = HepG2 cell viability effects, profiling panel, calcein-AM fluorescence, 48 h, basal (AID 1164); settings: higher = more signal; note: test concentration not given here
# [14] = MM1S cell viability effects, profiling panel, calcein-AM fluorescence, 48 h, basal (AID 1165); settings: higher = more signal;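 note: viability of MM1S multiple myeloma cells under basal unstimulated conditions; test concentration not given here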
# [15] = basal RPMI8226 viability, no added stimulus, profiling panel, cell-based, calcein-AM fluorescence, 48 h, PK04 Diversity Set (AID 1166); settings: RPMI8226 myeloma viability, higher = more signal;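 note: cells grown under basal conditions without added stimulus; test concentration not given here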
# [16] = basal HepG2 mitochondrial membrane potential changes, profiling panel, cell-based, JC-1 fluorescence, 24 h, 100 nL compound (AID 1167); settings: higher = more signal; note: test concentration not given here
# [17] = basal 3T3-L1 adipocyte mitochondrial potential changes, profiling panel, cell-based, JC-1 fluorescence, 3T3-L1 adipocytes, 24 h, 100 nL compound (AID 1168); settings: JC-1 mitochondrial fluorescence, higher = more signal, called active from +8 up or from −8 down; note: test concentration not given here
# [18] = basal RPMI8226 mitochondrial membrane potential changes, profiling panel, cell-based, JC-1 fluorescence, 24 h, 100 nL compound (AID 1169); settings: RPMI8226 myeloma, JC-1 mitochondrial potential fluorescence, higher = more signal; note: test concentration not given here
# [19] = basal MM1S mitochondrial membrane potential changes, profiling panel, cell-based, JC-1 fluorescence, 24 h, 100 nL compound (AID 1170); settings: higher = more signal; note: test concentration not given here
# [20] = A549 lung cancer cell viability effects, profiling panel, resazurin fluorescence, 24 h, PK04 Diversity Set (AID 1171); settings: higher = more signal, called active from +8 up or from −8 down; note: test concentration not given here
# Sequence of NADPH oxidase 2 (Homo sapiens) (P04839 whole entry, looked up): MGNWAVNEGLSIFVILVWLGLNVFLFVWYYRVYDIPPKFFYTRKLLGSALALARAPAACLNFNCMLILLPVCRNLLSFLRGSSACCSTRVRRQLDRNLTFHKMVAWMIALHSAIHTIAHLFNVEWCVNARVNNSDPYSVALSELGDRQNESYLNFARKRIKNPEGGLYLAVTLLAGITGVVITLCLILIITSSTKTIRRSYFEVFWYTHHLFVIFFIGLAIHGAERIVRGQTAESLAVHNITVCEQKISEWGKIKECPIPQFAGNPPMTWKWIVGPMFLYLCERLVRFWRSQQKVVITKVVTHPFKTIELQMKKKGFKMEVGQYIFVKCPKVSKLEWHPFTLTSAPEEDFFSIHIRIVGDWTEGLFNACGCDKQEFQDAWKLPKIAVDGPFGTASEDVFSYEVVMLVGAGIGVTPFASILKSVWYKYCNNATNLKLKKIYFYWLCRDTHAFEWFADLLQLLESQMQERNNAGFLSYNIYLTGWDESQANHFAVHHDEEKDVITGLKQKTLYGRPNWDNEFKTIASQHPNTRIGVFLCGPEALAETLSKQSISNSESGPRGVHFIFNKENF
# Sequence of NADPH oxidase 5 (Homo sapiens) (Q96PH1 whole entry, looked up): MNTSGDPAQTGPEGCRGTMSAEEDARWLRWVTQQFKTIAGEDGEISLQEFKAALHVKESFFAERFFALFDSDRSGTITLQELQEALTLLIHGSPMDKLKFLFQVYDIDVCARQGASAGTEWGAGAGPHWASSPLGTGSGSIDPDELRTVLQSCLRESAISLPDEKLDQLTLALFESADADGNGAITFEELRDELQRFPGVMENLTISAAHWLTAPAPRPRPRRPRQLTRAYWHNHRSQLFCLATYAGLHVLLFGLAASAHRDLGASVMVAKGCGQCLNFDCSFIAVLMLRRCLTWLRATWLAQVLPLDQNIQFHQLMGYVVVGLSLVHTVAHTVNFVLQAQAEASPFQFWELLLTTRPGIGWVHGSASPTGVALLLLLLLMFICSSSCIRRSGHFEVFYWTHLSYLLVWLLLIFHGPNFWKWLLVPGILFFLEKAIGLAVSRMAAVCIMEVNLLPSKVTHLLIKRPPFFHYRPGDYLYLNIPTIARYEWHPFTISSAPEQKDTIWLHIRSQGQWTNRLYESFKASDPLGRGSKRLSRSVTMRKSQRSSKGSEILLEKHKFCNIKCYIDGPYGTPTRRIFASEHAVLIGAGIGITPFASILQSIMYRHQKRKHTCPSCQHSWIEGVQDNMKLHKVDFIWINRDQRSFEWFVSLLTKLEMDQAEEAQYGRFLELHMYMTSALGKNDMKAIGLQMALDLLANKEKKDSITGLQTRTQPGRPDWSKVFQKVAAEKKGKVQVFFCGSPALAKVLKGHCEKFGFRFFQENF
# Sequence of NADPH oxidase 4 (Homo sapiens) (Q9NPH5 whole entry, looked up): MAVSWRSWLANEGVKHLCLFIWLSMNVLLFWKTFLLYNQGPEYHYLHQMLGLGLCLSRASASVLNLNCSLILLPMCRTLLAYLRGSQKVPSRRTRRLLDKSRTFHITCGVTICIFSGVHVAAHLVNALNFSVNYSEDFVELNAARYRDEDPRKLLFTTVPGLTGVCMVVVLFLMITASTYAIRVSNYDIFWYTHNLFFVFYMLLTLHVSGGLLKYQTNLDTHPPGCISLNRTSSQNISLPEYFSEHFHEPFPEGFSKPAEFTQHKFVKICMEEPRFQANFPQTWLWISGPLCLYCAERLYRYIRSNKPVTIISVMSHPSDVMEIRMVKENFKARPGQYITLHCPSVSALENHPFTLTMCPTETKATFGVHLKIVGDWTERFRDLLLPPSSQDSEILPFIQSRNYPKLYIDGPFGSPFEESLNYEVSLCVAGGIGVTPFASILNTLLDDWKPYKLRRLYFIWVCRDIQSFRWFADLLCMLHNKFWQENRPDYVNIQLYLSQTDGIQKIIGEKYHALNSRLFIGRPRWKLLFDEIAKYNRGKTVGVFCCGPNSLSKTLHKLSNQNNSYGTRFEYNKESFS
SMILES,z-score [1],composite z-score [2],z-score [3],z-score [4],z-score [5],z-score [6],z-score [7],z-score [8],z-score [9],z-score [10],z-score [11],z-score [12],z-score [13],z-score [14],z-score [15],z-score [16],z-score [17],z-score [18],z-score [19],z-score [20]
CCCCC(O)C1C=CC2C(=O)N(C)C(=O)C2N1N(c1ccccc1)c1ccccc1 (stereo not given),-2.15 (inactive),0.475,3.81 (inactive),1 (inactive),1.3 (inactive),0.951 (inactive),-1.05,-0.334 (inactive),-1.98 (inactive),-0.376,-0.646,-1.68,0.821,-0.769,-0.938,-1.19,-1.3 (inactive),-0.198,-0.497,-0.7 (inactive)
CCCC[C@@H](O)C1=C(COc2ccccc2)C[C@H]2C(=O)N(Cc3ccccc3)C(=O)[C@H]2[C@H]1CO,0.232 (inactive),-0.0564,13.9 (active),1.59 (inactive),-1.11 (inactive),0.967 (inactive),-0.326,-0.77 (inactive),-0.286 (inactive),-0.695,0.553,-0.0277,0.913,-0.189,0.0172,1.17,0.0746 (inactive),-1.06,-0.172,-0.0959 (inactive)
O=C1C2C=CC(C(O)c3cccc(O)c3)N(Nc3ccc([N+](=O)[O-])cc3)C2C(=O)N1c1ccccc1 (stereo not given),-0.367 (inactive),0.0361,23.8 (active),5.34 (inactive),3.57 (inactive),1.22 (inactive),-0.609,-2.1 (inactive),-4.41 (inactive),-4.26,-0.505,-0.55,-0.0586,-0.0899,0.45,-2.01,-1.78 (inactive),-0.217,-1.25,0.014 (inactive)
CN(C)C(=O)[C@@]1(Cc2ccccc2)N=C(c2ccc(OCCCO)cc2)O[C@H]1c1ccccc1,0.756 (inactive),-0.0171,14.9 (active),2.63 (inactive),1.4 (inactive),1.33 (inactive),-0.39,-0.896 (inactive),0.068 (inactive),-1.7,-0.518,0.208,0.64,-0.918,-3.24,0.285,0.708 (inactive),-0.0484,-0.303,1.18 (inactive)
Cc1ccc(NN2C(C(O)c3c(F)cccc3Cl)C=CC3C(=O)N(C4CCCCC4)C(=O)C32)cc1 (stereo not given),0.0905 (inactive),0.23,12.9 (active),1.86 (inactive),2.45 (inactive),0.902 (inactive),-0.319,-1.41 (inactive),-0.336 (inactive),-1.67,0.57,-0.617,0.934,0.949,0.451,-0.511,0.165 (inactive),0.0377,-1.04,0.693 (inactive)
COc1ccc([Si](C)(C)[C@@H]2[C@@H](CC(=O)N3CCC[C@H]3CO)O[C@]3(C(=O)N(Cc4cccc(N5C(=O)COc6ccccc65)c4)c4ccccc43)[C@H]2C)cc1,-0.194 (inactive),0.0005,3.76 (inactive),1.41 (inactive),-1.47 (inactive),0.646 (inactive),0.324,2.66 (inactive),1.74 (inactive),4.12,-0.97,0.441,-4.31,-2.96,-3.83,-1.81,-1.01 (inactive),-0.975,-2,-2.13 (inactive)
C=CC[C@H](OC(=O)Nc1ccc(SC)cc1)c1ccc(O)c2ccccc12,-1.2 (inactive),0.27,29.5 (active),16.8 (active),2.22 (inactive),1.63 (inactive),0.76,-5.83 (inactive),-1.41 (inactive),-0.0589,-2.22,-0.162,-3.05,-2.74,-4.21,-3.26,0.41 (inactive),-1.02,-2.09,-1.24 (inactive)
COC(=O)[C@]1(CCS(=O)(=O)c2ccccc2)N=C(c2ccc(OCCCO)cc2)O[C@@H]1c1ccccc1N=[N+]=[N-],-1.59 (inactive),0.569,29.4 (active),27.2 (active),4.22 (inactive),6.59 (inactive),0.188,-2.07 (inactive),0.661 (inactive),-2.01,-1.49,1.78,-2.18,-2.8,-3.33,0.811,-0.294 (inactive),-1.13,0.546,-3.46 (inactive)
CC(=O)N1CC2(CC2)CC1c1ccccc1 (stereo not given),-1.35 (inactive),0.433,-0.0747 (inactive),0.635 (inactive),0.539 (inactive),0.715 (inactive),-0.0482,-0.328 (inactive),-1.08 (inactive),-2.74,-1.64,0.334,-1.34,-0.386,-1.14,-1.15,-1.86 (inactive),0.0805,0.359,-0.714 (inactive)
